Our source for the outcome values is PubChem BioAssay AID1117292 (Broad Institute, 2014).

Measured potencies and affinities stand elsewhere. Records with an inconclusive call do not appear. The source made the active and inactive calls.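 How the source made its calls: active means compound whose fitted half-maximal dose for signal loss lies within twice the top dose in every replicate test; inconclusive means tests disagree, or flat partial signal loss or poor fit; inactive means every test inactive, flat, rising or too weak.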

For the experiment, the target named is Endoplasmic reticulum aminopeptidase 1 (Homo sapiens) (UniProt Q9NZ08). Description: ERAP1 enzyme inhibitors, dose response, biochemical, fluorescence plate reader, dry powder (AID 1117292). The settings on record: purified ERAP1, Leu-AMC fluorescence, 60 min; series mostly up to 50 µM.
Endoplasmic reticulum aminopeptidase 1 (Homo sapiens), sequence (Q9NZ08 whole entry, looked up): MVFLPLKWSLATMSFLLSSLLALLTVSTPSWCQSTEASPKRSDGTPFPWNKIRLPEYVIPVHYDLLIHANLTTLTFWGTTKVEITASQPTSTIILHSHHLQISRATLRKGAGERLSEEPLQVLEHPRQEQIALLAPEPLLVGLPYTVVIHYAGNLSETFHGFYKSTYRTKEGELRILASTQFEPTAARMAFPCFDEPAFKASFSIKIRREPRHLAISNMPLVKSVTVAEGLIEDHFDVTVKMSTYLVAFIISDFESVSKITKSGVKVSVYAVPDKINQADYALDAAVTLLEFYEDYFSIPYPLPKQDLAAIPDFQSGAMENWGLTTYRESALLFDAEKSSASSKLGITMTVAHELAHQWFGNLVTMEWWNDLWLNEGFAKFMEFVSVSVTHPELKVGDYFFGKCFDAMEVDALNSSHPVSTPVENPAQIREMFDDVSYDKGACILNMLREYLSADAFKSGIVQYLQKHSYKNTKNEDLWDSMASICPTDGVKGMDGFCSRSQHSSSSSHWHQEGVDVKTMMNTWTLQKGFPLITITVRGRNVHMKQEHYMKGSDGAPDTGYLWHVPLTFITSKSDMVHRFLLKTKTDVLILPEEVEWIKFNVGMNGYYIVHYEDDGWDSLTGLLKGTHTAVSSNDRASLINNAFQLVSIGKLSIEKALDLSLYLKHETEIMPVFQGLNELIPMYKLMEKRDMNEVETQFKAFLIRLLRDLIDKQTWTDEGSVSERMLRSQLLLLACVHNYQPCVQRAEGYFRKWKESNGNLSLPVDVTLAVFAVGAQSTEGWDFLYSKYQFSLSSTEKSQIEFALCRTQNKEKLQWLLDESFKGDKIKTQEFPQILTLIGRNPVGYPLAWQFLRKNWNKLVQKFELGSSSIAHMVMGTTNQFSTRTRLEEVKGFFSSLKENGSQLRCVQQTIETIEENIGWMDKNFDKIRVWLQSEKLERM
Consider `CC(=O)N1CCN(C(=O)[C@@H]2CCN2C(=O)Nc2ccc(C)cc2)CC1`, for which the compound was called inactive.

Consider `O=[N+]([O-])c1cccc(S(=O)(=O)Nc2cc(C(F)(F)F)ccc2N2CCCCC2)c1`, for which the compound was called inactive. `CC(=O)N1CCN(C(=O)C2(NC(=O)Nc3ccc(C)cc3)CC2)CC1`: the result was inactive. On to `CC(=O)N1CCN(C(=O)C2CCCN2C(=O)Nc2ccc(C)cc2)CC1` (configuration not stated), for which the outcome was inactive.

Regarding `CC(=O)N1CCN(C(=O)C2(NC(=O)Nc3ccc(F)cc3)CCCCC2)CC1`, the call was inactive. In the case of `O=[N+]([O-])c1ccc(S(=O)(=O)Nc2cc(C(F)(F)F)ccc2N2CCCCC2)c([N+](=O)[O-])c1`, the compound was classed as inactive.

In the case of `COc1ccc(C(=O)O)cc1S(=O)(=O)Nc1cc(C(F)(F)F)ccc1N1CCOCC1`, the compound was classed as inactive. Under `Cn1cnc(S(=O)(=O)Nc2cc(C(F)(F)F)ccc2N2CCCCC2)c1` stands “inactive”.

For `COc1cccc(NC(=O)NC2(C(=O)N3CCN(C(C)=O)CC3)CCCCC2)c1`, the call was inactive.

As for `CC(=O)N1CCN(C(=O)C2(NC(=O)NCCc3ccccc3)CCCCC2)CC1`, the compound was called inactive. As for `CC(=O)N1CCN(C(=O)C2(NC(=O)Nc3ccccc3F)CCCCC2)CC1`, the compound was called inactive. Regarding `COc1ccc(C(=O)O)cc1S(=O)(=O)Nc1cc(C(F)(F)F)ccc1N(C)C`, the outcome was inactive.

As to `COc1ccc(C(=O)O)cc1S(=O)(=O)Nc1cc(C(F)(F)F)ccc1N1CCCCC1`, the compound was classed as inactive. For the compound `COc1ccc(S(=O)(=O)Nc2cc(C(F)(F)F)ccc2N2CCCCC2)cc1`, the outcome was inactive. Under `CC(=O)N1CCN(C(=O)C2(NC(=O)Nc3ccccc3)CCCC2)CC1` stands “inactive”.

As to `O=S(=O)(Nc1cc(C(F)(F)F)ccc1N1CCCCC1)c1ccc(C(F)(F)F)cc1`, the compound was classed as inactive. Turning to `CC(=O)N1CCN(C(=O)C2(NC(=O)Nc3ccc(C(F)(F)F)cc3)CCCC2)CC1`, the compound was called inactive. Under `CC(=O)N1CCN(C(=O)C2(NC(=O)Nc3ccc(F)cc3)CCCC2)CC1` stands “inactive”; under `COc1ccc(C(=O)Nc2ccccc2N2CCCCC2)cc1S(=O)(=O)O`, “inactive”. As for `COc1ccc(C(=O)Nc2cccc(C(F)(F)F)c2)cc1S(=O)(=O)O`, the outcome was inactive.

Turning to `Cc1ccccc1S(=O)(=O)Nc1cc(C(F)(F)F)ccc1N1CCCCC1`, the compound was classed as inactive. Under `COc1ccc(C(=O)Nc2cc(C(F)(F)F)ccc2N2CCCC2)cc1S(=O)(=O)O` stands “inactive”.
